p53ts 32C kill: qHTS Screen for Compounds that Selectively Target Cancer Cells with p53 Mutations: Cytotoxicity of p53ts Cells at the Permissive Temperature | H1299-p53A138V at 32C, ATP luminescence viability, 24 h | Potency, µM (top dose mostly 46.1 µM), for the others: at the highest dose activity change, negative = cytotoxicity, most hits filed as cytotoxic | actives 0.93% (n = 130,000) | AID 924, 2007;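 note: 0% = DMSO and -100% = full killing by reference compound; nearly all actives have a fitted effect of over 55% in size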
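ATP-content luminescence (ATPlite) read-out after 24 h compound exposure at 32C in H1299-p53A138V cells (600/well). Tested up to 46 uM. Normalized to DMSO (0%) and 100 uM tamoxifen (100% killing); Hill-fit AC50.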
HPGD inh: qHTS Assay for Inhibitors of HPGD (15-Hydroxyprostaglandin Dehydrogenase); Potency, µM, inactives show at the highest dose activity change, negative = inhibition, actives largely listed as inhibitors; 15-hydroxyprostaglandin dehydrogenase [NAD(+)] (Homo sapiens), P15428; actives 4.3% (n = 150,000); purified HPGD, NADH fluorescence kinetic, PGE2 substrate; AID 894, 2007; active = well fitted inhibition curve with a large enough effect, not every such curve was filed as active; inconclusive = small, poorly fitted or top-dose-only effect, or another doubt; inactive = no such curve, though single readings can be large or run the other way
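20 nM HPGD preincubated 15 min at room temperature with compound in 50 mM Tris-HCl pH 8, 0.01% Tween 20. Started with 1 mM NAD+ and 30 uM prostaglandin E2; NADH fluorescence (360/450 nm) read 5 times over 30-s intervals, last minus first.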
p53ts 39C kill: qHTS Screen for Compounds that Selectively Target Cancer Cells with p53 Mutations: Cytotoxicity of p53ts Cells at the Nonpermissive Temperature | Potency, µM (top dose mostly 46.1 µM), inactives show top-dose activity change, negative = cell killing, usual class: cytotoxic | H1299-p53A138V viability at 39C, ATP luminescence, 24 h | actives 1.5% (n = 130,000); note: nearly all actives have a fitted effect of over 55% in size
12-hLO inh: qHTS Assay for Inhibitors of 12-hLO (12-human lipoxygenase) | Polyunsaturated fatty acid lipoxygenase ALOX12 (Homo sapiens), P18054 | purified 12-hLO, xylenol orange hydroperoxide absorbance | Potency, µM (doses to about 57.1 µM), inactives show at the top dose activity change, negative = inhibition, usual class: inhibitors | actives 0.12% (n = 150,000); note: nearly all actives have a fitted effect of over 55% in size
Target sequence (P18054 whole entry, looked up): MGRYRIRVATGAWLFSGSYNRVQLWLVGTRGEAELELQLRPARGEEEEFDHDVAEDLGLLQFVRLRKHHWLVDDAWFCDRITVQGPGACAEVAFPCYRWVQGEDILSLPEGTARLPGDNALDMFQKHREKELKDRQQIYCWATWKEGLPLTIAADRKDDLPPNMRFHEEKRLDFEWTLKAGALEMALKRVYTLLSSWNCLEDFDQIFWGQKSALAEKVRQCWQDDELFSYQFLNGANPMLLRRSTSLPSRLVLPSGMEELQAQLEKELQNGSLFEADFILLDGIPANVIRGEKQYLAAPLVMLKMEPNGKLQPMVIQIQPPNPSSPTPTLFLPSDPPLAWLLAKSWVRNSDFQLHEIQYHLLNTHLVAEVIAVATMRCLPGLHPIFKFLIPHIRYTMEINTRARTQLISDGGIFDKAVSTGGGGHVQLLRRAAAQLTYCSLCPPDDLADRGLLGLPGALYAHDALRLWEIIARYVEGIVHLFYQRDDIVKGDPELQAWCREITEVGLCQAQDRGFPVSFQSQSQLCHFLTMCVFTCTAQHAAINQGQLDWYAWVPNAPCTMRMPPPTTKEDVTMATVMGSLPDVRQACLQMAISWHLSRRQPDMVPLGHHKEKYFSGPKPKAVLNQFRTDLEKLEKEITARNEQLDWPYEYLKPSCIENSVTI
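Hydroperoxide output read as Fe(III)-xylenol orange absorbance, 573-to-405 nm ratio, after 30 min reaction with 40 uM arachidonic acid. Enzyme: 150 nM purified human 12hLO, 15 min compound preincubation; 25 mM Hepes pH 7.0, room temperature.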
* = called active by the depositor; [ ] = remark or other dose. Shown are actives, neighbours in structure and some others; about 4.4% of the full set was active somewhere. Unless noted, calls come from the whole dose curve; as a rule, active = well fitted curve in the direction sought with a large enough effect; inconclusive = small, poorly fitted or top-dose-only effect, or another doubt; inactive = no such curve, though single readings can be large; an effect the other way counts as inactive or inconclusive. Unless noted, % is set by controls: 0 for no effect and ±100 for the full control effect; potency is the fitted concentration of half-maximal effect.

What do the screens show for `N#CC1=C(N)OC2=C(C(=O)CC(c3ccccc3)C2)C1c1ccc2c(c1)OCO2` (stereo not drawn)?
HPGD inh: 28µM*; 12-hLO inh: -6%

Results for CCCOc1cccc(C2c3c(-c4ccccc4O)n[nH]c3C(=O)N2Cc2ccco2)c1 (stereo not drawn) ?
p53ts 32C kill: inconclusive; p53ts 39C kill: 32µM*

What do the screens show for `CCCCOC(=O)Nc1ccc(C(N)=O)cc1`?
HPGD inh: -3%; 12-hLO inh: 3%

How did CCOC(=O)c1ccc(-n2c(N)c(C(=O)NCc3ccco3)sc2=S)cc1 do in these assays?
p53ts 32C kill: 0%; HPGD inh: 28µM*; p53ts 39C kill: -13%; 12-hLO inh: inconclusive

How did Cn1c(=O)c2c(nc(SCC(=O)O)n2Cc2cc3c(cc2Cl)OCO3)n(C)c1=O do in these assays?
HPGD inh: 25µM*; 12-hLO inh: 3%

Results for CC1=C(C(=O)OC2CCCC2)C(c2ccccc2Cl)CC(=O)N1 (stereo not drawn) ?
p53ts 32C kill: 14%; p53ts 39C kill: -25%

Results for Cc1ccc(-c2cc(-c3ccccc3)no2)c(O)c1 ?
HPGD inh: -15%; p53ts 39C kill: 5µM*; 12-hLO inh: -3%

Results for Cc1ccc(S(=O)(=O)CC(=O)Nc2ccc(S(=O)(=O)Nc3onc(C)c3C)cc2)cc1 ?
p53ts 32C kill: -3%; HPGD inh: -29%; p53ts 39C kill: 4%; 12-hLO inh: 1%

How did O=C(C1CCCN(Cc2ccccc2)C1)N1CCCCC1 (stereo not drawn) do in these assays?
HPGD inh: 28µM*; 12-hLO inh: -2%

How did Nc1ccc([N+](=O)[O-])c(N)c1 do in these assays?
p53ts 32C kill: 3%[1.84 µM]; HPGD inh: -11%; p53ts 39C kill: 2%; 12-hLO inh: -4%

What do the screens show for `CCS(=O)(=O)c1ncc(N(Cc2ccccc2)Cc2ccco2)c(C(=O)Nc2cccc(Cl)c2C)n1`?
p53ts 32C kill: 4%; p53ts 39C kill: 3%

How did O=C(CC1CCS(=O)(=O)C1)NC1CCCCC1 (stereo not drawn) do in these assays?
p53ts 32C kill: -2%; HPGD inh: -5%; p53ts 39C kill: -6%; 12-hLO inh: -4%

How did CC1CCN(c2c(NCc3ccc(C(=O)NCc4ccco4)cc3)c(=O)c2=O)CC1 do in these assays?
HPGD inh: 11µM*; 12-hLO inh: -1%

How did COc1ccc(N2CC(NC(=O)c3ccc(S(=O)(=O)N4CCCCC4)cc3)CC2=O)cc1 (stereo not drawn) do in these assays?
p53ts 32C kill: 3%; p53ts 39C kill: -13%

Results for COc1ccc2[nH]cc(CCNc3cc(-c4ccc(C(=O)N(C)C)cc4)ncn3)c2c1 ?
p53ts 32C kill: 1%; p53ts 39C kill: -3%

What do the screens show for `CC1CCCCN1C(=O)CSc1n[nH]c(-c2ccccc2)n1` (stereo not drawn)?
p53ts 32C kill: -28%; p53ts 39C kill: -19%

What do the screens show for `CCCCOC(=O)Nc1ccc(C(C)C)cc1`?
p53ts 32C kill: -10%; HPGD inh: 13µM*; p53ts 39C kill: 15%; 12-hLO inh: -1%

How did Cc1cccc2sc(NNC(=O)C3COc4ccccc4O3)nc12 (stereo not drawn) do in these assays?
HPGD inh: 28µM*; 12-hLO inh: -7%

How did COCCNC(=O)c1ccc(N(C)S(=O)(=O)c2ccc(OC)c(OC)c2)cc1 do in these assays?
p53ts 32C kill: 11%; HPGD inh: 6.3µM*; p53ts 39C kill: 2%; 12-hLO inh: -1%

Results for COC(=O)c1ccccc1NC(=O)c1c(C)oc2ncn(C)c(=O)c12 ?
p53ts 32C kill: -2%; p53ts 39C kill: -9%

Results for CCc1ccc(C2CC(=O)NC(NC(=O)c3ccc(C(C)(C)C)cc3)=N2)cc1 (stereo not drawn) ?
p53ts 32C kill: -4%; p53ts 39C kill: -17%

What do the screens show for `c1ccc(-c2ccc(N3CCCC4(CCNCC4)C3)cc2)cc1`?
p53ts 32C kill: 20µM*; HPGD inh: inconclusive; p53ts 39C kill: 13µM*; 12-hLO inh: 2%

Results for COc1cccc(-c2nn3c(-c4ccccn4)nnc3s2)c1 ?
HPGD inh: 32µM*; 12-hLO inh: 0%

What do the screens show for `O=C(CN1CCCC1)Nc1ccc(Oc2ccc(NC(=O)CN3CCCC3)cc2)cc1`?
p53ts 32C kill: -16%; HPGD inh: 25µM*; p53ts 39C kill: -24%; 12-hLO inh: -1%

How did COc1ccc(Nc2cc(C(=O)NCCCN3CCN(c4ccc(OC)cc4)CC3)c3ccccc3n2)cc1 do in these assays?
p53ts 32C kill: inconclusive; p53ts 39C kill: 13µM*

How did C/C=C1\CC2C=CC1C2 (stereo not drawn) do in these assays?
p53ts 32C kill: -4%[1.84 µM]; HPGD inh: -9%; p53ts 39C kill: 5%; 12-hLO inh: -3%

What do the screens show for `Cc1ccc(-n2nc(-c3cccs3)cc2C(=O)NCC2CCCO2)c(C)c1` (stereo not drawn)?
p53ts 32C kill: 10%; HPGD inh: 1µM*; p53ts 39C kill: 2%; 12-hLO inh: -6%

What do the screens show for `CCSc1nnc(NC(=O)c2ccccn2)s1`?
p53ts 32C kill: 10µM*; HPGD inh: -10%; p53ts 39C kill: 10µM*; 12-hLO inh: 0%

What do the screens show for `CCn1ncc([N+](=O)[O-])c1C(=O)Nc1ccc(C(=O)N2CCCCC2)cc1`?
HPGD inh: 2.2µM*; 12-hLO inh: -1%

Results for CCN(Cc1ccccc1)C(=O)C1CCC(CNc2c(N3CCOCC3)c(=O)c2=O)CC1 (stereo not drawn) ?
HPGD inh: 25µM*; 12-hLO inh: 4%

How did O=C(c1cccc(F)c1)N1CCC2(CCCN(c3ccccc3)C2)CC1 do in these assays?
p53ts 32C kill: -2%; HPGD inh: -11%; p53ts 39C kill: -2%; 12-hLO inh: -10%

What do the screens show for `CCc1ccc(C(=O)/C=C/Nc2ccc(S(=O)(=O)Nc3onc(C)c3C)cc2)cc1`?
HPGD inh: 20µM*; 12-hLO inh: -5%

What do the screens show for `O=C(NC(=S)Nc1ccc(Oc2ccc(Cl)cc2)cc1)c1ccccc1`?
HPGD inh: -16%; 12-hLO inh: 13µM*

How did C/C=C/Cn1c(SCc2ccc(C)cc2)nc2c1c(=O)[nH]c(=O)n2C do in these assays?
p53ts 32C kill: -23%; HPGD inh: 14µM*; p53ts 39C kill: -18%; 12-hLO inh: 0%

How did CCn1cc2nc(SCc3ccc(F)cc3)n(Cc3ccc(Cl)cc3)c(=O)c2n1 do in these assays?
p53ts 32C kill: -4%; p53ts 39C kill: 13µM*

What do the screens show for `Nc1nc(-c2nc3ccccc3[nH]2)cs1`?
p53ts 32C kill: 16µM*; HPGD inh: -10%; p53ts 39C kill: 13µM*; 12-hLO inh: 3%

How did COc1ccc(CNc2nc(-c3ccc4c(c3)OCO4)nc3ccccc23)c(OC)c1 do in these assays?
p53ts 32C kill: 1%; p53ts 39C kill: -1%

Screening data deposited in PubChem BioAssay by National Center for Advancing Translational Sciences (NCATS).
